Measured values taken from PubChem BioAssay AID1456 (Vanderbilt High Throughput Screening Facility, 2008).
Out of some 190,000 compounds screened, about 4,100 (2.2%) were called active. Shown is part of a subset that was picked to be rich in actives. Unmarked numbers belong to inactive results.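 The calls were made as follows: active = thallium flux slope and its plate-corrected score both differing from the plate sample mean at a set confidence after two filtering rounds, in either direction; inactive = the rest.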

Each molecule was assayed against Solute carrier family 12 member 5 (Homo sapiens) (UniProt Q9H2X9) (assay: modulation of human KCC2 ion transport – cell-based, HEK293 KCC2, FluoZin-2 fluorescence, MLSMR, primary screen (AID 1456;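 also: slope of fluorescence scaled to starting intensity during 10 to 20 s after thallium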)). Settings: KCC2 cells, thallium flux FluoZin-2 fluorescence; at 10 µM.
Solute carrier family 12 member 5 (Homo sapiens), sequence (Q9H2X9 whole entry, looked up): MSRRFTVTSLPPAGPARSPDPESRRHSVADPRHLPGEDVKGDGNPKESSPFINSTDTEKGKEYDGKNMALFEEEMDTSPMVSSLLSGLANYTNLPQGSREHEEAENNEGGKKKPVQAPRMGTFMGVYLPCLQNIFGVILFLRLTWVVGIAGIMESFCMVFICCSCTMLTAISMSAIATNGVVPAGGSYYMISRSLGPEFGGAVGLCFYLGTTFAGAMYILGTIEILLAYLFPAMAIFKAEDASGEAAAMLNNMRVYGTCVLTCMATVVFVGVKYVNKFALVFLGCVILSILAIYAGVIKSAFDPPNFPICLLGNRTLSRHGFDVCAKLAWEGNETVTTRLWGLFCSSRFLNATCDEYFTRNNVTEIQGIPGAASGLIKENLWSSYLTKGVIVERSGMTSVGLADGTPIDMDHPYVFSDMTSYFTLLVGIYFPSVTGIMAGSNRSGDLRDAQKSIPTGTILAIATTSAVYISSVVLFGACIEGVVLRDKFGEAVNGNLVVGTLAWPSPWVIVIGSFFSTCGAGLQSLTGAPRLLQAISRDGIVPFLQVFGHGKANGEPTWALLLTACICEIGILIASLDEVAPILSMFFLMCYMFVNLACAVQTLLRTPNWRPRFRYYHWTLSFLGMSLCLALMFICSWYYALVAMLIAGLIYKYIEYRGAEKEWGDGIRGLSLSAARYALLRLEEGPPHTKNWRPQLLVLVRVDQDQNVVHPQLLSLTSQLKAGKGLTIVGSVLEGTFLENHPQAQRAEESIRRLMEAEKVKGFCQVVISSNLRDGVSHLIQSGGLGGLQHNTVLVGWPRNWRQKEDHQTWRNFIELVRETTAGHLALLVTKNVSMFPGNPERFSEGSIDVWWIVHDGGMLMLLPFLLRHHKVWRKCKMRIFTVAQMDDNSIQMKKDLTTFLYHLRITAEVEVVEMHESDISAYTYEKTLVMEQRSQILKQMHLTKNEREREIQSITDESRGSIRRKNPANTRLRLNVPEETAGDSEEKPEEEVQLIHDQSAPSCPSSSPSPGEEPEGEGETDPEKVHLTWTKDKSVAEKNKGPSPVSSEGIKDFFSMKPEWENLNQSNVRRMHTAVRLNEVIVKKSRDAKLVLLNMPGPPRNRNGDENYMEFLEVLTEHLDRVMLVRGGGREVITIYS

| SMILES | B-score of Tl+ flux slope (higher = more flux/activation; lower = inhibition) |
| --- | --- |
| CCC1(C)CC(CCNCc2ccc(N(C)C)cc2)(c2ccc(F)cc2)CCO1 (stereo not given) | 1.55 |
| COc1cc(-n2c(=S)[nH]c3ccc(C)cc3c2=O)c(Cl)cc1Cl | 69.6 (active) |
| CSc1ccc(C(=O)C2CCCN(Cc3ccn[nH]3)C2)cc1 (stereo not given) | 0.628 |
| O=C(CSC1c2ccccc2-c2ccccc21)N/N=C/c1ccccc1 | 2.57 (active) |
| Cc1ccc(CN2CCCC(C(=O)c3ccc4c(c3)OCO4)C2)cc1C (stereo not given) | -0.421 |
| COc1cc(OC)cc(C2(C#N)CCN(C)CC2)c1 | -0.32 |
| c1cc2c(cc1[C@H]1OC[C@H]3[C@@H]1CO[C@@H]3c1ccc3c(c1)OCO3)OCO2 | 0.711 |
| CNC(=O)O/N=C(\N)Cc1csc2ccccc12 | 0.111 |
| COc1cccc(CN2CCCC(C(=O)c3ccccc3SC)C2)c1O (stereo not given) | -3.42 |
| CCCCC(=O)N/N=C/c1c(O)n(-c2ccccc2)c(=O)[nH]c1=O | -0.272 |
